From PubChem BioAssay
HT1080 IDH1KD tx = kills HT-1080 cells with IDH1 knockdown; HT-1080 IDH1 knockdown viability, ATP luminescence, 48 h; actives 2% (n = 360,000); Potency, µM (titrated, usually from 46.1 µM), for inactives: top-dose activity, negative = toxicity, usual class: cytotoxic;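 also: potency is read from the fitted curve at half-maximal effect; 0% = DMSO wells and -100% = cell-free medium wells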
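Knockdown cells (IDH1KD HT-1080) received compounds 2 h after plating at 750 cells/well and were kept 48 h at 37 °C in 5% FBS RPMI. A CellTiter-Glo luminescence read gave % activity for curve fitting.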
DT40 TDP1 no CPT = qHTS for Inhibitors of human tyrosyl-DNA phosphodiesterase 1 (TDP1): qHTS in cells in absence of CPT. AID 686978, 2013. DT40 Tdp1-/- hTDP1 cells, no CPT, ATP luminescence, 48 h. actives 15% (n = 420,000). Potency, µM (series often up to 46.2 µM), inactives show top-dose activity change, negative = growth inhibition, usual class: inhibitors; also: potency is read from the fitted curve at half-maximal effect; nearly all actives have a fitted effect of over 55% in size
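Compound effects on proliferation are scored in DT40 Tdp1-/-;hTDP1 cells in the absence of CPT. ATP levels (CellTiter-Glo luminescence) are recorded after a ≥48 hr, 37 °C incubation.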
IL1B secr inh = blocks inflammasome-driven IL-1 beta release; THP-1 LPS/ATP IL-1B secretion, AlphaLISA, 16 h; active compounds read low; activity change, % at 57.5 µM; actives 4.7% (n = 360,000); AID 743279; in the data active = activity change below about -50%; inconclusive = mostly about -30% to -49%
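THP-1 cells pretreated 1 hr with compounds (up to 57.5 uM final), then stimulated with LPS (250 ng/mL final) plus ATP (1.25 mM final); secreted IL-1B measured by AlphaLISA after 16 hr, decreased signal indicating inhibition.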
ALOX12 inh = ALOX12 (human) lipoxygenase inhibition. P18054. purified 12hLO, xylenol orange hydroperoxide absorbance. Potency, µM (doses to about 108 µM), for inactives: at the highest dose activity change, negative = inhibition, usual class: inhibitors. actives 1.1% (n = 580,000). AID 1671190; also: potency is read from the fitted curve at half-maximal effect
Target sequence (P18054 whole entry, looked up): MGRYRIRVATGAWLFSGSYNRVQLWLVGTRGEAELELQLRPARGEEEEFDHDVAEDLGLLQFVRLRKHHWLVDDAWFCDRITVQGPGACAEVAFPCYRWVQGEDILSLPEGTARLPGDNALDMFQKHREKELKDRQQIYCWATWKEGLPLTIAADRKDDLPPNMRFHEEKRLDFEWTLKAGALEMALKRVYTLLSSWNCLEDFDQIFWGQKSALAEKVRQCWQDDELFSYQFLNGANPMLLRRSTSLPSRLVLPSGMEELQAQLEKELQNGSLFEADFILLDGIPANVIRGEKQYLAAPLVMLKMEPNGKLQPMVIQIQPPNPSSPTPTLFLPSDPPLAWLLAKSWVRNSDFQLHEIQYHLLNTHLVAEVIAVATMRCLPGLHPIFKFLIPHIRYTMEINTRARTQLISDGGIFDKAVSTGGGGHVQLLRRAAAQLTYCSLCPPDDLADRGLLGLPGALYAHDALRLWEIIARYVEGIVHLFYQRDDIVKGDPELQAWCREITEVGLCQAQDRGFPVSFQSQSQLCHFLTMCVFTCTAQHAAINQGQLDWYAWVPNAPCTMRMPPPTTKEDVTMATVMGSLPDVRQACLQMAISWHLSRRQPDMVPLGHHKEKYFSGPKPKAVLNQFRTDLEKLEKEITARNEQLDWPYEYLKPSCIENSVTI
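Purified human 12hLO at 150 nM in 25 mM Hepes, 0.01% Triton X-100, pH 7.0, preincubated 15 min at room temperature with compound. Reaction started with 40 uM arachidonic acid, 30 min at room temperature. Hydroperoxide measured by Fe-xylenol orange, 573/405 nm absorbance ratio.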
HT1080NT lethal = kills 2HG-producing HT-1080-NT fibrosarcoma cells. HT-1080-NT fibrosarcoma viability, CellTiter-Glo ATP luminescence, 48 h. Potency, µM (highest dose often 46.1 µM), for inactives: top-dose activity, negative = less viability, hits mostly cytotoxic. actives 1.6% (n = 360,000). AID 686970;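 also: NT is the 2HG producing partner of a matched IDH1 knockdown line; potency is read from the fitted curve at half-maximal effect; 0% = DMSO-treated cells and -100% = media-only wells without cells; nearly all actives have a fitted effect of over 55% in size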
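Viability by CellTiter-Glo luminescence after 48 h compound exposure at 37C of HT-1080-NT cells (750/well, RPMI, 5% FBS). % activity scaled between DMSO wells and medium-only wells, then curve-fitted and categorized by curve class.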
DT40 TDP1 CPT = DT40-hTDP1 cell growth loss with CPT; chicken DT40 Tdp1-/-;hTDP1 cells + 20 nM CPT, ATP luminescence, 48 h; actives 12% (n = 420,000); Potency, µM (highest dose often 46.2 µM), without a hit: at the highest dose activity change, negative = growth inhibition, usual class: inhibitors; also: potency is read from the fitted curve at half-maximal effect; nearly all actives have a fitted effect of over 55% in size
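Chicken DT40 Tdp1-/- cells complemented with human TDP1, 400 cells/well, exposed to compounds plus 20 nM camptothecin for at least 48 h at 37 C; viability read as ATP content by CellTiter-Glo luminescence.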
* hit, by the source's call; ? = inconclusive; nt = not tested or not shown; ! = not active in a repeat; [ ] = dose if it differs, or a comment. Only a selection was taken, and hits are over-represented in it overall. Unless noted, calls follow the shape of the dose curve; as a rule, active = well fitted curve in the direction sought with a large enough effect; inconclusive = small, poorly fitted or top-dose-only effect, or another doubt; inactive = no such curve, though single readings can be large; an effect the other way counts as inactive or inconclusive. Unless noted, % is scaled to controls: 0 for no effect and ±100 for the full control effect.

SMILES	HT1080 IDH1KD tx	DT40 TDP1 no CPT	IL1B secr inh	ALOX12 inh	HT1080NT lethal	DT40 TDP1 CPT
CCCCCOc1ccc(CSC(=N)N)cc1[N+](=O)[O-]	16µM*	16µM*	-105*	?	21µM*	15µM*
Brc1cccc(Oc2ccc3nnnn3n2)c1	nt	nt	nt	-22%	nt	nt
CC1=NOC(=O)/C1=C/c1ccc(N(C)C)cc1	-10%	-11%	-6	2%	1%	3%
Cc1cccc(C(=O)N2CCC(=O)N(C(COCc3ccccc3)Cc3ccccc3)CC2)c1 (stereo not drawn)	-9%	26µM*	-24	0%	-13%	?
Cc1c(C(=O)N2CCOCC2)oc2ccc(S(=O)(=O)N3CCCCCC3)cc12	4%	?	15	-20%	11%	-13%
CC(=O)Nc1ccc(NC(=O)CSc2nc3ccccc3nc2N2CCC(C)CC2)cc1	-17%	?	18	-18%	-19%	5%
O=C(O)c1ccc2c(c1)C(=O)N(c1ccc(Cl)cn1)C2=O	5%	12%	0	?	-2%	1%
COc1cc(C=C2CCCC(=Cc3ccc(OCC4CO4)c(OC)c3)C2=O)ccc1OCC1CO1 (stereo not drawn)	?	3.7µM*	-105*	-30%	16µM*	5.8µM*
CCc1ccc(CNC(=O)CCn2ccc3cc(S(=O)(=O)N4CCCC4)ccc32)cc1	-27%	?	-10	-15%	-28%	21µM*
COc1ccc(OC)c(CN(C(=O)c2cc(OC)ccc2Br)C2CC2)c1	nt	nt	nt	20%	nt	nt
Cc1ccc(C)c(N2CCN(S(=O)(=O)c3csc(C(N)=O)c3)CC2)c1	-20%	?	41	-10%	-2%	16µM*!
Oc1ccc(C2Nc3cccc4cccc(c34)N2)c(O)c1	?	26µM*	-4	0%	-23%	4.1µM*
Cc1ccn2c(NC3CCCCC3)c(C)nc2c1	?	-14%	-5	-25%	?	?
COc1ccccc1C(=O)N1CCC2(CC1)CN[S+](=O)([O-])c1ccccc1N2	nt	nt	nt	66%	nt	nt
CCS(=O)(=O)c1ncc(Cl)c(C(=O)Nc2ccc(S(=O)(=O)N3CCCC(C)C3)cc2)n1 (stereo not drawn)	4.6µM*	2.3µM*	-104*	-6%	2.6µM*	0.92µM*
N=C(N)c1ccc(N=Nc2c(O)ccc3c2[nH]c2ccccc23)cc1	-21%	7.3µM*	-97*	-17%	-8%	21µM*
O=C(NCc1ccccc1Cl)[C@@H]1CCCN1S(=O)(=O)c1ccc(Cl)cc1	-5%	16µM*	-51*	-21%	-1%	?
CCc1ccc(NC(=O)c2cc3c(=O)n(Cc4cccs4)ccc3nc2C)cc1	nt	18µM*	nt	-1%	nt	16µM*
COc1ccc(NC(=O)c2ncoc2-c2ccc(OC)c(OC)c2)cc1OC	nt	nt	nt	-3%	nt	nt
NC(Cc1ccc(C(F)(F)F)cc1)c1csc(Nc2ccccn2)n1 (stereo not drawn)	?	?	-77*	16%	21µM*	?
COc1ccc(N2CC(C(=O)N3CCC(C(=O)NCCCc4ccccc4)C3)NC2=O)cc1 (stereo not drawn)	nt	nt	nt	12%	nt	nt
CCC1CN(S(=O)(=O)c2cc(-c3onc(C)c3C)ccc2C)c2cc(Cl)ccc2O1 (stereo not drawn)	nt	15µM*	nt	?	nt	15µM*
CC(C)Cn1cnc2c1c(=O)n(CC(=O)NCC(F)(F)F)c(=O)n2Cc1ccccc1	nt	nt	nt	4%	nt	nt
O=c1c2ccccc2c(C=Nc2ccccc2O)c(O)n1-c1nccs1	5%	?	-29	8%	?	-29%
COc1ccc(C(=O)Nc2ccc3c(c2)OCCCO3)c(O)c1	nt	nt	nt	-3%	nt	nt
SMILES	HT1080 IDH1KD tx	DT40 TDP1 no CPT	IL1B secr inh	ALOX12 inh	HT1080NT lethal	DT40 TDP1 CPT
Cc1cc(C)cc(N(C(=O)C23CC4CC(CC(C4)C2)C3)C2C=CS(=O)(=O)C2)c1 (stereo not drawn)	nt	nt	nt	-26%	nt	nt
COc1cc2c(cc1OC)C1CC(=O)C(CC(C)C)CN1CC2 (stereo not drawn)	2%	-24%	13	?	4%	-25%
Cc1cc(C)cc(Cn2c3ccc(NC(=O)NCc4ccccc4)cc3c(=O)n2C)c1	7%	?	-20	-17%	-2%	?
COc1ccc(COCCN2CCN(S(=O)(=O)c3ccc(C)cc3)CCC2=O)cc1	5%	?	-11	?	5%	21µM*
N#CCCn1cc(/C=N/NC(N)=S)c(-c2ccc(Br)cc2)n1	-20%	?	5	?	2%	?
CCOc1cc(/C=C2\CN(C)C/C(=C\c3ccc(O)c(OCC)c3)C2=O)ccc1O	4.6µM*	2.3µM*	-105*	?	4.1µM*	5.2µM*
CCCCN(C(=O)c1ccc([N+](=O)[O-])s1)c1c(N)n(CC(C)C)c(=O)[nH]c1=O	-13%	1%	12	?	-6%	-26%
CCc1cccc(NS(=O)(=O)c2c(C)nc3sc(CC)nn3c2=O)c1	1%	21µM*	23	5%	9%	?
COCCn1c(=O)c(CCc2ccccc2)nc2cnc(N3CCN(C)CC3)nc21	nt	-22%	nt	0%	nt	-16%
CC(=O)Oc1ccc2c(C)c(CC(=O)Nc3ncc(C)s3)c(=O)oc2c1	nt	nt	nt	1%	nt	nt
CC1(C(=O)NCc2cccnc2)CCC(=O)N1Cc1ccccc1Cl (stereo not drawn)	nt	nt	nt	11%	nt	nt
CCOc1ccc(Cl)cc1-c1cc(C(=O)Nc2ccc(Br)cc2)[nH]n1	?	18µM*	-24	-22%	-29%	23µM*
CCn1c(SCc2cc(OC)c(OC)cc2Br)nc2cc(S(N)(=O)=O)ccc21	nt	nt	nt	-9%	nt	nt
COC(=O)COc1ccc(-c2nccc(-c3ccccn3)n2)cc1	20%	6%	-5	0%	17%	20%
O=C(N/N=C/c1ccc(Cl)c([N+](=O)[O-])c1)c1ccc2c(c1)OCCO2	-2%	17%	-15	-27%	3%	-16%
COc1ccc(C(=O)c2c(N)c(C(=O)Nc3ccccc3)c3ccccn23)cc1	nt	nt	nt	24%	nt	nt
COC(=O)Cc1c(CSc2ccccc2)oc2ccc(O)c(CN(C)C)c12	5%	?	-25	0%	0%	-8%
